# ChEMBL document CHEMBL4513135, “CO-ADD screening of IQOG CSIS (Spain) compounds”
# Where “and” joins values, the source holds several entries; their conditions need not be identical. Equal entries are not always repeated. Results with a measured potency or affinity are listed apart.
# What was measured:
# Staphylococcus aureus = settings: Concentration 32 ug.mL-1, ASSAY_TEST Inhibition of Bacterial Growth, detection method Absorption (OD600), MEDIA CAMHB, plate type 384well, NBS, CORNING #3640, time 18 hr
# Escherichia coli = settings: Concentration 32 ug.mL-1, ASSAY_TEST Inhibition of Bacterial Growth, detection method Absorption (OD600), MEDIA CAMHB, plate type 384well, NBS, CORNING #3640, time 18 hr
smiles,measurement,setting,value
COc1ccc(-c2cc(-c3ccccc3)c(C#N)c(N)n2)cc1,Inhibition,Staphylococcus aureus,10.32%
same,Inhibition,Escherichia coli,-23.38%
COc1cccc(C2c3c(ccc4ccccc34)OC(=N)C2(Br)C#N)c1 (configuration not stated),Inhibition,Escherichia coli; 32 ug/mL,-22.74% and -4.85%
CC1=C(C(=O)O[C@@H]2C[C@@]3(C)CC[C@H]2C3(C)C)C(c2ccccc2)C(C#N)=C(N)O1 (some centres not stated),Inhibition,Staphylococcus aureus,-12.42%
same,Inhibition,Escherichia coli,16.17%
COc1ccc(C2C(C#N)=C(Cl)Oc3c2ccc2ccccc32)cc1OC (configuration not stated),Inhibition,Staphylococcus aureus,-3.84%
same,Inhibition,Escherichia coli,-30%
COc1ccc(-c2cc(-c3cc4ccc(F)cc4nc3Cl)cc(=O)[nH]2)cc1,Inhibition,Staphylococcus aureus,24.97%
same,Inhibition,Escherichia coli,-19.12%
COc1ccc(C2C(C#N)=C(N)Oc3ccc4ccccc4c32)cc1OC (configuration not stated),Inhibition,Staphylococcus aureus,19.72%
same,Inhibition,Escherichia coli,-23.42%
C#CCNc1ncc(C#N)c(N)n1,Inhibition,Staphylococcus aureus,8.61%
same,Inhibition,Escherichia coli,-16.66%
CC(=O)Nc1nn(C)c2nc3nc4c(c(N)c3cc12)CCCC4,Inhibition,Staphylococcus aureus; 32 ug/mL,26.15% and 21.32%
same,Inhibition,Escherichia coli; 32 ug/mL,-7.37% and -4.67%
Cl.ClCCCN1CCCC1,Inhibition,Staphylococcus aureus,23.18%
same,Inhibition,Escherichia coli,5.15%
O=C(O)/C(=C\c1ccccc1)NC(=O)c1ccccc1,Inhibition,Staphylococcus aureus,14.68%
same,Inhibition,Escherichia coli,10.16%
COc1[nH]c(=O)ccc1C#N,Inhibition,Staphylococcus aureus,31.13%
same,Inhibition,Escherichia coli,-5.91%
N#Cc1c(-c2cccc([N+](=O)[O-])c2)c2ccc3ccccc3c2oc1=O,Inhibition,Escherichia coli; 32 ug/mL,-5.38% and -17.97% and -15.63%
COc1cc(CCC(N)=O)ccc1O,Inhibition,Staphylococcus aureus,8.5%
same,Inhibition,Escherichia coli,5.11%
COc1ccc2c(c1)cc(CNc1ccccc1)n2C,Inhibition,Staphylococcus aureus,20.09%
same,Inhibition,Escherichia coli,-6.35%
Cl.Nc1c2c(nc3c1C(c1c(Cl)cccc1Cl)c1ccc4ccccc4c1O3)CCCC2 (configuration not stated),Inhibition,Staphylococcus aureus,-3.18%
same,Inhibition,Escherichia coli,-2.79%
C#CCN(C)Cc1cc2cc(OCOc3ccc4c(c3)cc(CN(C)CC#C)n4C)ccc2n1C,Inhibition,Staphylococcus aureus,15.95%
same,Inhibition,Escherichia coli,-10.88%
N#Cc1cc2c(N)n[nH]c2nc1N,Inhibition,Staphylococcus aureus,14.97%
same,Inhibition,Escherichia coli,10.46%
Cc1[nH]c2ccc(OCc3ccccc3)cc2c1C(=O)NN,Inhibition,Staphylococcus aureus,3.15%
same,Inhibition,Escherichia coli,-5.77%
C=C1CNc2c(C#N)c(-c3ccccc3)c(C#N)c(=N)n21,Inhibition,Staphylococcus aureus,17.65%
same,Inhibition,Escherichia coli,-9.94%
COc1ccc(C2C(C#N)=C(N)Oc3c2ccc2ccccc32)cc1OC (configuration not stated),Inhibition,Escherichia coli,-16.13%
Cl.NC1(C(=O)O)CC1c1cccc(Cl)c1 (configuration not stated),Inhibition,Staphylococcus aureus,12.59%
same,Inhibition,Escherichia coli,12.02%
CCCCNNC(=O)c1cc2ccccc2[nH]1,Inhibition,Staphylococcus aureus,0.71%
same,Inhibition,Escherichia coli,-2.05%
O=C1C=C(Nc2ccccc2)C(=O)N1c1ccccc1,Inhibition,Staphylococcus aureus,3.04%
same,Inhibition,Escherichia coli,4.55%
CC1CN(C)c2c(C#N)c(-c3ccccc3)c(C#N)c(=N)n21 (configuration not stated),Inhibition,Staphylococcus aureus,26.27%
same,Inhibition,Escherichia coli,-6.63%
COc1cccc(C2c3c(ccc4ccccc34)OC(=NBr)C2(Br)C#N)c1 (configuration not stated),Inhibition,Staphylococcus aureus,39.2%
same,Inhibition,Escherichia coli,-16.78%
